# ChEMBL document CHEMBL1157539, “Thousands of chemical starting points for antimalarial lead identification” (Nature, 2010)
# System: HepG2
# Assay: GSK_TCMDC: Percent inhibition of human HepG2 cell line. Test compounds present at 10uM.
# Type: functional
row,SMILES,Inhibition [%]
1,COc1ccc2nccc([C@@H](O)CN3CCC(NCc4ccc5c(c4)nnn5C(C)C)CC3)c2c1.O=C(O)C(=O)O,15
2,CCN(CC)CCn1c(=N)n(CC(O)c2ccc(Cl)c(Cl)c2)c2ccccc21.Cl (centres undefined),35
3,CCOC(=O)NC1=NC(=N)N(OCCCOc2cc(Cl)c(Cl)cc2Cl)C(C)(C)N1,63
4,CCc1c(C(=O)NC2CCC(N3CCC(c4ccccc4C)CC3)CC2)[nH]c2ccc(OC)cc12 (centres undefined),78
